About 83,000 compounds went through this panel and 20% of them were active in at least one assay; those are over-represented in the sample as a whole.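 Single-dose data. Exposure time 48 hours. Values below 10 considered active.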 A number with no mark means an inactive call. The source made the active and inactive calls.
Columns and labels:
Assay in all cases: NCI-60 one-dose screen, 48 h (100 = growth as untreated, 0 = no growth, -100 = all killed)
Conditions in all cases: 10 µM unless noted
NCI-H23 lung = tested on: NCI-H23 lung
NCI-H226 lung = tested on: NCI-H226 lung
NCI-H322M lung = tested on: NCI-H322M lung
HOP-62 NSCLC = tested on: HOP-62 NSCLC
NCI-H460 lung = tested on: NCI-H460 lung
HOP-92 NSCLC = tested on: HOP-92 NSCLC
NCI-H522 lung = tested on: NCI-H522 lung
A549/ATCC NSCLC = tested on: A549/ATCC NSCLC
786-0 renal = tested on: 786-0 renal
COLO 205 colon = tested on: COLO 205 colon

Row | SMILES | growth (NCI-H23 lung) | growth (NCI-H226 lung) | growth (NCI-H322M lung) | growth (HOP-62 NSCLC) | growth (NCI-H460 lung) | growth (HOP-92 NSCLC) | growth (NCI-H522 lung) | growth (A549/ATCC NSCLC) | growth (786-0 renal) | growth (COLO 205 colon)
1 | COc1ccc(Nc2ncc(Br)c(NCCCNC(=O)c3cccs3)n2)cc1 | 39.2% | 33.1% | 56.5% | 22.6% | 25.1% | 30% | 61.3% | 42.9% | 34.3% | 33.2%
2 | CC(C)(Sc1cc(C(C)(C)C)c(O)c(C(C)(C)C)c1)Sc1cc(C(C)(C)C)c(OC(=O)CCCC(=O)O)c(C(C)(C)C)c1 | 39.9% | 66.2% | 60.4% | 67% | 37% | 40.2% | 46.4% | 35% | 56.1% | 64.3%
3 | N#CC1=C(N)Oc2c(sc3c(Br)cccc23)C1c1ccc(Cl)cc1 (stereo not given) | 17.2% | 39.7% | 36.1% | 14.3% | 8.2% (active) | 35.6% | -26.8% (active) | 1.31% (active) | 5.59% (active) | -42.2% (active)
4 | CCOC(=O)c1csc(NC(=O)COc2ccc(/C=C3\Oc4ccccc4C3=O)cc2)n1 | 86.5% | 108% | 95.4% | 72.6% | 95.4% | 102% | 55.1% | 88.7% | 68.4% | 112%
5 | O=C(O)CCCN1C(=O)/C(=C/c2cn(-c3ccccc3)nc2-c2ccc([N+](=O)[O-])cc2)SC1=S | 74.6% | 64.8% | 44.1% | 49.6% | 25.7% | 111% | 83.7% | 40.5% | 64.5% | 103%
6 | CC(C)(C)CC(C)(C)NC(=O)Nc1ncccc1OCc1ccccc1 | 86.4% | 91.6% | 86.3% | 97.1% | 106% | 87.7% | 70.7% | 89.8% | 98.5% | 105%
7 | Cc1cc(C(=O)Nc2ncc(Cc3cccc(C(F)(F)F)c3)s2)c2ccccc2n1 | 51.6% | 54.4% | 59.3% | 31.8% | 11.3% | 28% | 10.3% | 24.7% | 38% | 19.2%
8 | C=CCc1c(O)c(C(=O)/C=C/c2ccccc2)c(OC)c2ccoc12 | 53.4% | 21.9% | 61.9% | 88% | 16.8% | 47.3% | 37.9% | 44.7% | 71.3% | 59.5%
9 | CCOC(=O)c1cc(C)n(-c2ccc(C(=O)O)cc2)c1C | 89.4% | 98.6% | 114% | 88.1% | 44.1% | 100% | 65.8% | 91.4% | 101% | 89.8%
10 | Cc1cc(C)c2c(c1)N(C)c1ncnc(-n3cnc4cc(C)ccc43)c1CC2C (stereo not given) | 37.9% | 49.9% | 48.5% | 31.8% | 7.26% (active) | 38.3% | -0.316% (active) | 26.2% | 22.8% | 0.292% (active)
11 | O=C(O)c1ccc(-n2cc(/C=N/Nc3ccccc3)c(-c3ccc(F)cc3F)n2)cc1 | 71.5% | 84.2% | 62.1% | 40.2% | 55.3% | 83.5% | 26.6% | 60% | 71.5% | 108%
12 | Cc1ccc(C2=Nc3c(N)ncnc3NC(c3cccc(Nc4ccnc5cc(C(F)(F)F)ccc45)c3)C2)cc1 (stereo not given) | 44.3% | 59.8% | 67.2% | 41.1% | 21.2% | 2.86% (active) | 30.6% | 24.6% | 42.6% | 9.89% (active)
13 | CSc1nnc(-c2cc3c([nH]c4ccccc43)c(-c3cccc(O)c3)n2)n1-c1ccccc1 | 55.1% | 51.6% | 43.3% | 47.6% | 12.1% | 48.7% | -15% (active) | 46.1% | 24.1% | 85.3%
14 | C#CCOc1cccc(Nc2ncnc3ccc(NC(=O)C=C)cc23)c1 | 65.4% | 61.8% | 2% (active) | 58.4% | 81.2% | 14.7% | 15.9% | 34.2% | 35.2% | 68.4%
15 | COc1ccc2c(c1OC)CO[C@@H]2[C@H]1c2c(cc3c(c2OC)OCO3)CCN1S(=O)(=O)c1cn(C)cn1 | 32.9% | 73.6% | 48% | 30.9% | 6.13% (active) | 60.7% | 19.4% | 21.2% | 41.9% | 0.532% (active)
16 | Oc1c(I)cc(I)cc1CNCc1ccccn1 | 52.4% | 62.5% | 40.1% | 28.3% | 19.9% | 63.2% | 4.61% (active) | 23.6% | 36.1% | 74.1%
17 | CCOc1ccc(NC(=O)CSc2oc(-c3ccccc3)nc2S(=O)(=O)c2ccc(C)cc2)cc1 | 67.4% | -18.8% (active) | 61.1% | 53.9% | 35.9% | 46.4% | 83.8% | 41.1% | 66.1% | 81.8%
18 | O=c1scc(-c2ccc(C(F)(F)F)cc2)s1 | 89% | 91% | 90.5% | 92.3% | 102% | 81% | 67.5% | 79.1% | 90.3% | 131%
19 | CCn1c(SCC(=O)N/N=C(\C)c2ccc(Cl)cc2)nc2c1c(=O)n(C)c(=O)n2C | 102% | 99.7% | 96.9% | 91.8% | 101% | 103% | 97.7% | 104% | 101% | 107%
20 | C=CCn1c(SCC(=O)Nc2ccc(C(=O)/C=C/c3ccc(Cl)cc3)cc2)nnc1-c1ccc(Br)cc1 | 83.7% | 80.7% | 91.8% | 104% | 83.1% | 87.2% | 60.3% | 65.4% | 89% | 118%
21 | CC/C(=C(/c1ccc(Cl)cc1)c1ccc(OCCN(C)C)cc1)c1ccc(Cl)cc1 | 73.5% | 87.5% | 83.6% | 78.5% | 37.3% | 83.7% | 70.3% | 61.2% | 66.3% | -16.1% (active)
22 | COC(=O)CC[C@@H]1O[C@@H](c2cccc(C(F)(F)F)c2)[C@@H](O)[C@H]1O | 94.2% | 103% | 103% | 103% | 102% | 84.3% | 98.6% | 107% | 103% | 108%
23 | CCOC(=O)C1=C(C)NC(=O)NC1c1c(Cl)n(CCCl)c2ccccc12 (stereo not given) | 92.5% | 92% | 92.6% | 90.8% | 98.9% | 42.9% | 90% | 95.4% | 92.9% | 117%
24 | Cn1cc(-c2csc(-c3c[nH]c4ccccc34)n2)c2cnccc21 | 85.5% | 87.7% | 90.2% | 8.92% (active) | -17.7% (active) | 72.7% | -39.6% (active) | 18% | -87% (active) | -37.3% (active)
25 | CC(=O)Oc1ccc(N2C(=O)C(Cl)=C(Nc3cccc(C(F)(F)F)c3)C2=O)cc1 | 100% | 92.1% | 98.6% | 96.9% | 102% | 99.7% | 86% | 93.9% | 95.7% | 93.4%
26 | C=C(C)[C@@H]1CC[C@]2(C(=O)O)CC[C@]3(C)[C@H](CC[C@@H]4[C@@]5(C)CCC(NC(=O)c6cccc(OC(C)=O)c6OC(C)=O)C(C)(C)[C@@H]5CC[C@]43C)[C@@H]12 (stereo not given in full) | 1.89% (active) | -17.4% (active) | 8.78% (active) | -14.6% (active) | -39.4% (active) | -11% (active) | -11.4% (active) | -6.31% (active) | -3.81% (active) | -11.3% (active)
27 | COC1=CC(c2ccc[nH]2)=N/C1=C\c1[nH]c(C)c(CC(=O)OCc2ccccc2)c1CCC(=O)OCc1ccccc1 | -12.6% (active) | -12.8% (active) | 34.7% | -22.2% (active) | 12.2% | -26.1% (active) | -48.5% (active) | 5.29% (active) | -56.2% (active) | -45.6% (active)
